The values that follow come from the supplement of paper PMC10338343.

± gives the standard deviation.

This assay deals with EfPiwi piRISC loaded with L1MC piRNA (26 nt). In words: pre-steady-state target cleavage rate (min^-1); auxiliary factor: 500 nM Ephydatia muelleri Gtsf1; guide: L1MC piRNA 5'p-UAACUAAAUACUAUGCAAGCUGUAGG; MIWI and MILI are mouse PIWI proteins and EfPiwi is from a freshwater sponge; tags in brackets are library labels; higher = faster piRNA-guided slicing of the target. On the procedure: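 Cleave-'n-Seq: a library of target RNAs (target site in constant flanks) at […] was incubated with 1 nM active freshwater sponge Ephydatia fluviatilis Piwi piRISC (synthetic 5'-monophosphorylated piRNA guide) with or without 500 nM EmGtsf1 at 33 °C for 1 min to 16 h. Uncleaved targets were sequenced and the pooled three trials fitted to a burst-and-steady-state model to give the pre-steady-state cleavage rate (min^-1). Sequence is the target site only. Fits with R² ≤ 0 are excluded.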
In the case of UCCUGGUACAGCUUGCAUCGUAUUUAGUUA, the “pre-steady-state target cleavage rate” value was determined as 0.00642 ± 0.0025.
As for UCCUGGAACAGCUUGCAUAGUAUUUUGAAA, the figure is 0.00294 ± 0.0022; as for UCCUGGAUCAGCUUGCAUAGUAUUUAAUUA, 0.00916 ± 0.0034; as for UCCUGUUACAGCUUGCAUAGUAUUUAGUUA, 0.231 ± 0.07.
As for UCCUCGUACAGCUUGCAUAGUAAUUAGUUA, the “pre-steady-state target cleavage rate” value amounted to 0.111 ± 0.033.
In the case of UCCUGCUACAGCUUGCAUAGAAUUUAGUUA it was 0.00582 ± 0.0022; in that of UCCUGGAUGAGCUUUCAUAGUAUUUAGUUA, 0.00433 ± 0.0018; in that of UCCUCGUUCAGCUUGCAUAGUAUUUAGUUA, 0.104 ± 0.021.
As for UCCUGGAUGAGCUUGCAUAGUAUUUAGAAA, the figure is 0.00648 ± 0.0025.
As for UCCUGGAUCAGGUUGCAUAGAAUUUAGUUA, the “pre-steady-state target cleavage rate” value was 0.00305 ± 0.0023.
Regarding UCCUGGUAGCAGCUUGCAUAGUAUUUAGUUA, the “pre-steady-state target cleavage rate” value came to 0.0746 ± 0.02.
In the case of UCCUGGAUGAGCUUGCAUACUAUUUAGAAA it was 0.00478 ± 0.0029; in that of UCCUGCUACUGCAUGCAUAGUAUUUAGUUA, 0.00847 ± 0.0024.
In the case of UCCUGGUACAGCUUGCAUAGUAUUUAGUUUA it was 0.0765 ± 0.024.
For UCCUGGAUCAGCUUCAUAGUAUUUAGUUA, the “pre-steady-state target cleavage rate” value stood at 0.00789 ± 0.0033.
In the case of UCCUCCUCAGCUUGCAUAGUAUUUAGUUA it was 0.0735 ± 0.017; in that of UCCUGGUACAGCUUGCAUACUAUUUAGUAA, 0.00327 ± 0.0023; in that of UCCUGCUACAGCUUGAAUAGUAUUUAGUUA, 0.0179 ± 0.0045.
As for “UCCUGGAUGUCGAAGCAUAGUAUUUAGUUA [g2:g16:cont:t1A]”, the “pre-steady-state target cleavage rate” value stood at 0.00352 ± 0.002.
As for UCCUCCAACAGCUUGCAUAGUAUUUUGUUA, the figure is 0.00594 ± 0.0025; as for UCCUGCUACAGCUUGCAUAGUAUUAAGUAA, 0.00315 ± 0.0016.
UCCUGGAUCAGCUUGGAUAGUAUUUAGUAA: the “pre-steady-state target cleavage rate” value stood at 0.00463 ± 0.0023.
For UCCUGCUACAGCUUGCAUAGUAGUUAGUUA, the “pre-steady-state target cleavage rate” value was 0.00461 ± 0.0015.
As for UCCUCCUACAGCUUGCAUAGUGUUUAGUUA, the figure is 0.0149 ± 0.0041; as for UCCUGGUACAGCUUGCACUAGUAUUUAGUUA, 0.00323 ± 0.0029; as for UCCUGGUACAGCAUGCAUAGUAUUUAGAUA, 0.00412 ± 0.0025.
Take UCCUCCUACAGCUUGCUUAGUAUUUAGAUA: the “pre-steady-state target cleavage rate” value came out at 0.00689 ± 0.0038.
Take UCCUGGAAAAGCUUGCAUAGUAUUUAGUUA: the “pre-steady-state target cleavage rate” value was 0.0119 ± 0.0039.
As for UCCUCCUACAGCUUGCAUAGUAUAUUCAAA, the figure is 0.00316 ± 0.0027; as for UCCUGGUACAGCAUGCUUAGUAUUUAGUUA, 0.00778 ± 0.0028.
As for UCCUGGAUCAGCUUGCAUAGUAUUUAGAAA, the figure is 0.00346 ± 0.0016.
Consider UCCUGGAACAGCUUGCAUAGUAUUUAGGUUA, for which the “pre-steady-state target cleavage rate” value worked out at 0.00305 ± 0.0027.
In the case of UCCUGCUUCAGCUAGCAUAGUAUUUAGUUA it was 0.0566 ± 0.015; in that of UCCUGGAACAGCUAGCAUAGUAUUUAGAUA, 0.0041 ± 0.0023; in that of UCCUCCUACAGCAUCCAUAGUAUUUAGUUA, 0.00359 ± 0.0017.
Consider UCCUGGUUCAGCUUGCAUAGUAUUUAGAUA, for which the “pre-steady-state target cleavage rate” value was 0.00378 ± 0.002.
Take UCCUGGAUGUCGAACGUAUCUAUUUAGUAA: the “pre-steady-state target cleavage rate” value is under 0.0001.
As for UCCUGCUAACAGCUUGCAUAGUAUUUAGUUA, the figure is 0.0114 ± 0.0038.
UCCUGGUACAGCUUGCAUAGUAUAAAGUUA: the “pre-steady-state target cleavage rate” value was determined as 0.00482 ± 0.0022.
Consider UCCUGCUACAGCUUGCAUAGUAUUAGUUA, for which the “pre-steady-state target cleavage rate” value worked out at 0.00404 ± 0.0022.
